Screens deposited in PubChem BioAssay by several laboratories.
The list is not random: actives were taken first. Their share in the collection is about 4.8%.
STAT1 activator – STAT1 signaling activators, primary screen, cell-based, HTS, luciferase reporter. activation (% of control), % at 5.5 µM. 200,000 tested, 2.6% active. AID 932, 2007. NIH 3T3 STAT1-luciferase reporter, IFN-gamma, luminescence; 100% = IFN-gamma alone, no compound;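 active means activation above the screen-wide mean activation plus 3 SD, cut at about 130% in these data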;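 further: raw ratio to IFN-gamma control signal so 100% means no change and 0% no light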
Hsp70 act – Hsp70 transcriptional activators, primary screen, cell-based, HeLa, Hsp70 promoter luciferase, luminescence, 10 µM; HeLa Hsp70 promoter luciferase reporter; scaled: vehicle 0, proteasome-inhibitor control 100%; activation, % at 10 µM; 200,000 tested, 0.04% active;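 active means activation above the mean across all tested compounds plus 3 SD, cutoff set per campaign, cut at about 5.5% in these data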;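 further: 100% = MG132 at 30 µM as the positive control and 0% = DMSO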
NF-kB expr up – activators of NF-kB expression in neurons, primary screen, cell-based, HTS; human neuronal cells, NF-kB reporter expression; stronger effect = higher value; fold change at 12.5 µM; 190,000 tested, 1.6% active; AID 1239, 2008; in the data active means fold change above about 3.3
Wee1 stabilizer – Wee1 degradation inhibitors, primary screen, cell-based, HeLa, Wee1K328M-luciferase, luminescence. Wee1-like protein kinase (Homo sapiens), P30291. HeLa Luc-Wee1K328M stability; 100% = proteasome inhibitor MG132 effect. reporter increase, % at 5 µM. 220,000 tested, 1.2% active. AID 1321, 2008;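 active means activation above the mean of all tested compounds plus 3 SD, set per screening run, cut at about 8.8% in these data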;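 further: cells exposed to compound for 20 h before luminescence read; 0% = DMSO alone and 100% = MG132 at 30 µM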
Target sequence (P30291 whole entry K328M): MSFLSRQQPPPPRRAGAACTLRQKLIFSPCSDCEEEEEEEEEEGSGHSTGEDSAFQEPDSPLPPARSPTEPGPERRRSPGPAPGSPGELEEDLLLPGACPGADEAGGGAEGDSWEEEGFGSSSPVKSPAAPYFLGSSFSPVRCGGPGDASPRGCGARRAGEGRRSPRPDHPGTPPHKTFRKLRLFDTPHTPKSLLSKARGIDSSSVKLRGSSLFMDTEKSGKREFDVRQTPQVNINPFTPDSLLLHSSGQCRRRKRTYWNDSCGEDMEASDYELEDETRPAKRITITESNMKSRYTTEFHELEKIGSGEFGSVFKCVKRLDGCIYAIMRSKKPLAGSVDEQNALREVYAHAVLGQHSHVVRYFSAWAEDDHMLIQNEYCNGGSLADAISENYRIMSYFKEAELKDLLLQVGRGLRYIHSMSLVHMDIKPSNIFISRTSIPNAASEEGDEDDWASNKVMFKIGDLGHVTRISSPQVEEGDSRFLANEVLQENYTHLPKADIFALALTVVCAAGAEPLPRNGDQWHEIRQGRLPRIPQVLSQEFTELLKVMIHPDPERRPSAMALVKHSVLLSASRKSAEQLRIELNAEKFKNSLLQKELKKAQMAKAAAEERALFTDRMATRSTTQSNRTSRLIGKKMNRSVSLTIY
APP 5'UTR act – activators of APP 5'UTR luciferase reporter, primary screen, SH-SY5Y cells | SH-SY5Y APP 5'UTR luciferase reporter, luminescence; zero percent = DMSO vehicle wells | activation, % at 2 µM | 190,000 tested, 1% active | AID 1276, 2008;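 active means activation above a set limit, based on mean plus 3 SD of controls, cut at about 140% in these data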
APP 5UTR inh – inhibitors of APP translation via 5'UTR reporter, primary screen, APP 5'UTR luciferase, SH-SY5Y cells; SH-SY5Y APP 5'UTR-luciferase reporter, luminescence; 190,000 tested, 0.82% active; inhibition, % at 2 µM; AID 1285, 2008;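 active means inhibition above a set limit, derived from the sample mean plus 3 SD, cut at about 45% in these data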
* = called active by the depositor; · = not tested or not shown.

SMILES | STAT1 activator | Hsp70 act | NF-kB expr up | Wee1 stabilizer | APP 5'UTR act | APP 5UTR inh
C=CCCC(=O)Nc1nc(C)c(-c2csc(Nc3cc(OC)ccc3OC)n2)s1 | 114.4 | 0.3 | 0.77 | -2.1 | -53.1 | 53.1*
CCOC(=O)COc1ncn(-c2ccccc2)n1 | 101.6 | -0.2 | 1.22 | 2.4 | -1.8 | 1.8
CC(C)C1Oc2ccccc2N(CC(=O)N(Cc2ccccn2)CC2CCCO2)C1=O (configuration not stated) | 95.6 | 0.1 | 1.33 | 9.2* | -4.8 | 4.8
Cc1ccsc1/C=N/NC(=O)c1c[nH]c2ccccc12 | 125.6 | 0.0 | 2.49 | -2.4 | 69.5 | -69.5
CC(NC(=O)Cn1ncc(Cl)c(Cl)c1=O)C12CC3CC(CC(C3)C1)C2 (configuration not stated) | 91.9 | 0.6 | 0.19 | -4.5 | -96.2 | 96.2*
COC(=O)CCC(=O)NC(=S)Nc1ccc(S(=O)(=O)Nc2cc(OC)nc(OC)n2)cc1 | 89.7 | -0.2 | 1.28 | -2.5 | 8.3 | -8.3
CNC(=S)N1N=C(c2ccc(C)cc2)CC1c1ccc(Cl)cc1 (configuration not stated) | 99.5 | -0.3 | 4.45* | 3.4 | -0.4 | 0.4
O=C(NCCc1ccccc1)C(=O)c1c(-c2ccccc2)cc2ccccn12 | 100.7 | -0.3 | 0.8 | 2.7 | -13.8 | 13.8
O=C(NN=C1CCC(=NNC(=O)c2ccccn2)CC1)c1ccccn1 | 137.5* | 0.3 | 1.44 | 5.8 | 170.7* | -170.7
Cn1c(NC(=O)CCc2ccccc2)cc(=O)n(C)c1=O | 138.2* | -0.2 | 2.24 | 5.9 | 50.1 | -50.1
CCOc1ccc(C(=O)N(CN2CCCC2=O)c2ccccc2)cc1 | 102.4 | -0.2 | 1.19 | 13.0* | -16.5 | 16.5
Cc1ccc(CSc2nnc(SCC(=O)N/N=C/c3c[nH]c4ccccc34)s2)cc1 | 131.0* | 0.1 | 1.08 | -0.8 | -36.5 | 36.5
O=C(COc1ccccc1)NNC(=O)c1cc2ccccc2o1 | 96.7 | -0.6 | 1.07 | 2.2 | 1.7 | -1.7
Cc1ccc(/C=N/Nc2cccc3cccnc23)c(O)c1 | 103.6 | 0.2 | 7.48* | 0.5 | 93.4 | -93.4
CCOc1ccc(NC(=O)c2ccco2)cc1 | 105.9 | -0.1 | 3.88* | 0.1 | 119.5 | -119.5
COc1cc(C(=O)Nc2ccc(Cl)c(C(F)(F)F)c2)cc(OC)c1OC | 101.9 | -0.1 | 0.98 | -3.4 | 17.6 | -17.6
Cc1ccccc1OCC(=O)Nc1ccc(C(N)=O)cc1 | 104.8 | -0.2 | 0.95 | -0.7 | 3.5 | -3.5
CCN(CC)S(=O)(=O)c1cc(C(=O)OCC(=O)c2ccc3c(c2)NC(=O)CO3)ccc1Cl | 96.2 | -0.5 | 1.31 | -1.1 | 12.6 | -12.6
O=C(c1cc(-c2ccc(Cl)cc2Cl)on1)N1CCOCC1 | 98.5 | -0.5 | 1.68 | 5.0 | 196.2* | -196.2
COc1ccc(NC(=S)NNC(=O)c2cccs2)cc1 | 115.1 | 0.1 | 1.62 | 2.9 | 42.1 | -42.1
Cc1nn(-c2cccc([N+](=O)[O-])c2)c(N)c1-c1ccccc1 | 141.8* | 0.0 | 3.17 | 3.9 | 49.5 | -49.5
CCC(=NCc1ccco1)c1c(C(F)(F)F)[nH]n(-c2nc3ccccc3s2)c1=O | 120.3 | -0.2 | 0.49 | 0.3 | 17.0 | -17.0
CC(C)(C)n1ncc2c(=O)n(CC(=O)c3ccccc3)cnc21 | 150.4* | 1.0 | 2.07 | -0.4 | 56.3 | -56.3
C/C(CC(=O)N1CCCC1)=N\NC(=O)c1cc2ccccc2cc1O | · | · | · | 12.4* | · | ·
O=C(Cc1ccccc1)NCC1CCCO1 (configuration not stated) | 102.2 | -0.1 | 0.83 | 10.2* | -1.6 | 1.6
SMILES | STAT1 activator | Hsp70 act | NF-kB expr up | Wee1 stabilizer | APP 5'UTR act | APP 5UTR inh
COc1ccccc1NC(=S)N=Nc1c(O)[nH]c2ccc(Br)cc12 | · | · | · | 8.0 | · | ·
Cc1cccc(Nc2nc(N)nc(CSc3nccn3C)n2)c1 | 136.2* | 0.5 | 2.05 | 7.3 | 26.4 | -26.4
CCCNC(=O)NC(=O)COC(=O)/C=C/c1cc(Br)ccc1F | 90.7 | 0.0 | 1.24 | 3.9 | 8.8 | -8.8
Oc1ccc(-c2nnc(SCC3CCCCC3)o2)cc1 | 119.2 | -0.4 | 4.89* | 6.5 | 110.8 | -110.8
O=C(c1ccccc1)c1cnc(-c2ccc(Cl)cc2)s1 | 116.1 | 0.6 | 6.62* | -0.6 | 122.8 | -122.8
COC(=O)CC1C(=O)NCCN1C(=S)NC(=O)c1ccccc1[N+](=O)[O-] (configuration not stated) | 101.8 | -0.4 | 1.18 | 3.1 | 5.9 | -5.9
Cc1nn(C)c(C)c1S(=O)(=O)NC1CCCC1 | 107.0 | -0.4 | 1.07 | -3.1 | 9.9 | -9.9
Cc1ccc(C)c(-c2nc3ccc(N)cc3[nH]2)c1 | 101.8 | 0.0 | 2.21 | 1.6 | -3.1 | 3.1
CCOC(=O)c1cn2c(C)cccc2n1 | 98.8 | -0.1 | 1.06 | -1.8 | 16.8 | -16.8
O=C(NCCc1ccccc1)NC1CCCCC1 | 123.7 | -0.7 | 3.4* | -1.1 | 37.9 | -37.9
COC(=O)Cc1c(C)nc2nc(NCc3ccccc3OC)[nH]n2c1=O | 102.0 | 0.0 | 0.96 | 1.8 | 9.3 | -9.3
CCc1ccc(C(=O)Nc2nnn(CC)n2)cc1 | 104.0 | -0.3 | 3.67* | 2.3 | 100.2 | -100.2
Cc1nnc(Sc2cc(C(=O)NCCCOC(C)C)c3ccccc3n2)s1 | · | · | · | -1.0 | · | ·
CCCCNc1nc(-c2ccccc2)c(C(=O)OCC)cc1C#N | 102.3 | -0.2 | 1.5 | 0.3 | -7.5 | 7.5
COc1cccc(/C=C/C(=O)c2c(O)cc(C)oc2=O)c1O | 87.9 | 0.0 | 2.87 | -1.3 | 10.9 | -10.9
O=c1c2oc3ccccc3c2ncn1Cc1ccccc1F | 109.8 | -0.5 | 3.54* | 6.9 | 4.4 | -4.4
C=CCn1c(O)c(C=Nc2ccccc2)sc1=S | 128.7* | -0.4 | 1.61 | -2.8 | 39.3 | -39.3
O=C(NCc1cccs1)C1CCN(c2ccc(S(=O)(=O)N3CCOCC3)cc2Cl)CC1 | 100.1 | -0.2 | 2.07 | 3.5 | -92.7 | 92.7*
COC(=O)c1c(C(=O)OC)c2cccc3cc(-c4ccccc4)c4ccc1c4n32 | 92.3 | -0.5 | 0.99 | -0.7 | -17.1 | 17.1
O=C(Nc1ccc(SC(F)F)cc1)C1=COCCO1 | 132.7* | -0.1 | 5.18* | 0.9 | 201.0* | -201.0
CCC(=O)Nc1cccc(-c2cc3ccccc3oc2=O)c1 | 133.5* | -0.2 | 0.6 | -3.3 | 39.8 | -39.8
COC(=O)Nc1ccc(S(=O)(=O)N2CCCC(C(=O)N3CCC(C)CC3)C2)cc1 (configuration not stated) | 92.8 | -0.3 | 0.85 | 5.0 | 25.1 | -25.1
Cc1ccc2nc3sc(C(=O)N4CCOCC4)c(N)c3cc2c1 | 54.0 | -0.1 | 1.61 | 0.3 | 192.4* | -192.4
